Source: PubChem BioAssay
Sfp PPTase inh = qHTS Assay for Inhibitors of Bacillus subtilis Sfp phosphopantetheinyl transferase (PPTase) | hit rate 3.5% among 310,000 | Biochemical Sfp PPTase activity, qHTS | AID 1490, 2009 | 4'-phosphopantetheinyl transferase ffp (Bacillus subtilis), Q9F4F7 | Potency, µM, for inactives: largest response in the series, negative = inhibition, usual class: inhibitors;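 note: the enzyme is Sfp with the accession as filed and its product quenches rhodamine fluorescence; 0% = enzyme reaction without inhibitor and -100% = no enzyme wells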
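Buffer: 50 mM Hepes-Na pH 7.6, 10 mM MgCl2, 0.01% Nonidet P-40, 0.01% BSA. Enzyme 15 nM, pre-exposed to compound 15 min; substrates then added and fluorescence change tracked over 30 min.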
ALDH1A1 block = qHTS Assay for Inhibitors of Aldehyde Dehydrogenase 1 (ALDH1A1) | Aldehyde dehydrogenase 1A1 (Homo sapiens), P00352 | Purified ALDH1A1, NADH fluorescence, propionaldehyde substrate | Potency, µM (highest dose often 75.3 µM), inactives show top-dose activity, negative = inhibition, actives largely listed as inhibitors | hit rate 7.3% among 220,000; active = well fitted inhibition curve with a large enough effect, not every such curve was filed as active; inconclusive = small, poorly fitted or top-dose-only effect, or another doubt; inactive = no such curve, though single readings can be large or run the other way;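 note: plate controls were no enzyme wells and a reference inhibitor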
PLK1 PBD inh = qHTS for Inhibitors of PLK1-PDB (polo-like kinase 1 - polo-box domain): Primary Screen. hit rate 2.8% among 360,000. Potency, µM, without a hit: max response, negative = inhibition, actives largely listed as inhibitors. Plk1 PBD binding of FITC phosphopeptide, fluorescence polarization. Serine/threonine-protein kinase PLK1 (Homo sapiens), P53350; note: series mostly up to about 57 µM; nearly all actives have a fitted effect of over 65% in size
Target sequence (P53350 whole entry, looked up, the tested form may be a part): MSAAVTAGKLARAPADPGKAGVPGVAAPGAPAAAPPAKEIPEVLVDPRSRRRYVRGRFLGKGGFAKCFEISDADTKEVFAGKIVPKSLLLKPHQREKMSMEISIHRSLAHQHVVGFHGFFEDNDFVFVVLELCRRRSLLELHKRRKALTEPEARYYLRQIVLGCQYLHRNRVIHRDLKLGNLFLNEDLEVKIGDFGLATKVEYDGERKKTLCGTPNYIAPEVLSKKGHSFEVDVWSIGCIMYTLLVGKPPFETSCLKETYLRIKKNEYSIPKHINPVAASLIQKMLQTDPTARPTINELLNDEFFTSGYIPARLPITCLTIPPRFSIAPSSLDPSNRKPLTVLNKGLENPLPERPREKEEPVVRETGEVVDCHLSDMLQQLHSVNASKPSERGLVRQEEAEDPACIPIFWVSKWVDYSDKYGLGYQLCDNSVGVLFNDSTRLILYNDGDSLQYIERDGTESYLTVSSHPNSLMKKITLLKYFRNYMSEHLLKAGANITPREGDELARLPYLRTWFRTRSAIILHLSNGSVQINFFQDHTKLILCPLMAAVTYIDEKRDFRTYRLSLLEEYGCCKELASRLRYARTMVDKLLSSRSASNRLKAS
RORgamma inh = qHTS for inhibitors of ROR gamma transcriptional activity. Nuclear receptor ROR-gamma (Mus musculus), P51450. Drosophila S2 Gal4-RORgamma UAS-luciferase reporter, 20 h. Potency, µM (top dose mostly 53.6 µM), inactives show at the highest dose activity change, negative = inhibition, usual class: inhibitors. hit rate 5.4% among 310,000. AID 2551, 2010; note: nearly all actives have a fitted effect of over 60% in size
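Stably transfected Drosophila Schneider cells are the test system, with ROR gamma fused to Gal4 and luciferase under UAS control; luminescence is read after 20 hr of 700 uM copper sulfate induction at ambient temperature.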
VP16 counter = VP16 counterscreen qHTS for inhibitors of ROR gamma transcriptional activity | Drosophila S2 Gal4-VP16 UAS-luciferase, luminescence, 20 h | Potency, µM (highest dose often 53.6 µM), for inactives: top-dose activity, negative = inhibition, usual class: inhibitors | hit rate 3.5% among 310,000 | AID 2546, 2010;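 note: Gal4-VP16 expression switched on by copper sulfate through the metallothionein promoter; nearly all actives have a fitted effect of over 50% in size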
Active calls of the source: *; u = inconclusive; x = no result given; [ ] = remark or other dose. An excerpt weighted towards active compounds, which were near 12% of everything screened. Unless noted, calls come from the whole dose curve; as a rule, active = well fitted curve in the direction sought with a large enough effect; inconclusive = small, poorly fitted or top-dose-only effect, or another doubt; inactive = no such curve, though single readings can be large; an effect the other way counts as inactive or inconclusive. Unless noted, % is set by controls: 0 for no effect and ±100 for the full control effect; potency is the fitted concentration of half-maximal effect.

SMILES | Sfp PPTase inh | ALDH1A1 block | PLK1 PBD inh | RORgamma inh | VP16 counter
CCN(CC)C(=O)Cn1nnc(-c2ccc(C)o2)n1 | -29.1% | 25.1µM* | -7.3% | -9.8% | 0.5%
COCc1cn(CC(=O)c2sc(NC(=O)C(C)(C)C)nc2C)nn1 | x | x | -3.1% | x | x
O=C(c1ccc(F)cc1)c1ccc(N2CCCC2)cc1 | -10.0% | 20µM* | -1.6% | 29.1% | 4.3%
COc1cccc(Cn2c(=O)c(-c3cc(F)cc(F)c3)nc3cnc(N4CCOCC4)nc32)c1 | 10.7% | 13.5% | x | 2.3% | 0.5%
CCOc1cc(C=O)cc(Br)c1OCC(=O)NCCc1ccccc1 | -4.7% | 6.31µM* | -7.6% | 4.0% | 7.8%
Cc1cc(C)c(C)c(S(=O)(=O)NCCC(=O)O)c1C | x | 11.1% | x | x | x
O=C(O)c1ccc(C(S(=O)(=O)c2ccccc2)S(=O)(=O)c2ccccc2)cc1 | x | x | 4.4% | x | x
C=C(C)C1(O)OC(=O)C=C1OC (stereo not given) | 5.3% | -1.8% | -8.4% | 12.6µM* | 11.2µM*
COc1ccc2[nH]cc(CCNc3cc(-c4ccc(C(=O)N(C)C)cc4)ncn3)c2c1 | 7.4% | -2.8% | x | 24.7% | -3.3%
CC1=C(C(=O)N(C)C)CC(CC(=O)NCCCCc2ccccc2)C(=O)N1Cc1ccc(C(C)(C)C)cc1 (stereo not given) | x | x | -5.2% | x | x
Oc1ccc(Cl)cc1-c1cc(-c2cccc(Br)c2)n[nH]1 | -9.5% | 0.7% | 0.0% | u | 0.891µM*
Nc1cc(-c2ccccc2)nn1S(=O)(=O)c1ccc(Br)cc1 | -1.8% | 15.8µM* | 1.8% | -26.4% | -9.0%
Cc1cccc(C)c1-n1c(C)cc(/C=N/NC(=O)c2ccncc2)c1C | -23.5% | 28.2µM* | 3.6% | 1.26µM* | 2.24µM*
C=C(C)CNC(=S)N/N=C(\C)c1ccc(-n2ccnc2)cc1 | 6.0% | 3.7% | -5.6% | 6.31µM* | 7.94µM*
COc1ccccc1NC(=O)Cc1csc(NC(=S)Nc2ccccc2)n1 | -4.9% | u | -15.0% | 1.12µM* | 3.16µM*
S=C1Nc2ccccc2CS1 | x | x | -14.8% | x | x
CCCCNC(=O)C1(C)CCC(=O)N1C1CCN(Cc2ccccc2)CC1 (stereo not given) | x | x | -16.1% | x | x
Nc1nonc1-n1nnc(C(=O)N/N=C/C=C/c2ccccc2)c1CSC1=NCCS1 | 8.0% | x | 0.9% | 1.41µM* | 3.16µM*
Cc1nc(NC(=O)CSc2nc3cccnc3n2C2CCCCC2)sc1C | 3.2% | -3.1% | u | -7.0% | u
CC(C)(C(=O)N1CCC1(C)C(=O)NS(=O)(=O)c1cccc(C#N)c1)c1ccccc1 (stereo not given) | x | x | 2.2% | x | x
C/C(=N\NC(=O)C1COc2ccccc2O1)c1ccc(Cl)s1 (stereo not given) | 25.7% | 3.5% | 4.0% | 6.31µM* | 17.8µM*
N#CCc1c(C#N)c(N)nc(N2CCCC(O)C2)c1C#N (stereo not given) | 12.3% | 3.55µM* | -16.6% | -41.2% | 11.7%
CN(C)CCC(=O)[C@@]1(O)CC[C@H]2[C@H]3CC=C4C[C@@H](O)CC[C@]4(C)[C@H]3CC[C@]21C | x | 0.316µM* | x | x | x
S=c1nc(Cc2ccccc2)[nH]c2ccccc12 | 28.6% | x | -9.7% | 2.82µM* | 6.31µM*
N=c1n(Cc2ccccc2)c2ccccc2n1CC(O)COc1ccc(Cl)cc1Cl (stereo not given) | 17.8µM* | 0.4% | u | u | u
SMILES | Sfp PPTase inh | ALDH1A1 block | PLK1 PBD inh | RORgamma inh | VP16 counter
Cc1cc(C(=O)N/N=C/c2ccc(O)c(O)c2O)c(C)n1-c1ccccc1 | 8.91µM* | -1.6% | 6.7µM* | u | -22.5%
C[C@H]1OC(OC2C(O)[C@@H](O)C(OC3C(O)[C@@H](O)C(O)O[C@@H]3CO)O[C@@H]2CO)[C@H](O)C(O)C1N[C@H]1C=C(CO)[C@@H](O)[C@H](O)C1O (stereo not given in full) | 9.9% | 9.1% | x | -9.6% | -0.7%
O=S(=O)(NC1=NCCCCC1)c1ccc2sc(NS(=O)(=O)c3ccc4ccccc4c3)nc2c1 | -22.7% | x | 10.6µM* | -43.0% | -8.2%
CCc1nc2ccc(C(=O)NCCc3ccccn3)cn2c1N(CCC(C)C)CCN(C)C | x | x | -1.2% | x | x
CCN(CC(=O)Nc1cc(Cl)ccc1C)C(=O)c1ccc2c(c1)NC(=O)C(C)S2 (stereo not given) | x | x | 0.9% | x | x
COC(=O)c1cccc(NC(=S)NCCC2=CCCCC2)c1 | 23.8% | 28.2µM* | -10.1% | 3.16µM* | u
CCOC(=O)c1c(NC(=O)CSc2nnc(C)c(=O)[nH]2)sc2c1CCCC2 | 8.5% | -12.7% | u | 25.6% | 1.1%
COc1cc(C(=O)Oc2c(OC)cc(C(=S)N3CCOCC3)cc2OC)cc(OC)c1OC | 9.5% | x | -1.2% | 9.5% | -1.0%
O=C(Cn1c(=O)sc2ccccc21)Nc1ccc(O)cc1 | 79.4µM* | 1.6% | -4.9% | 11.1% | -8.7%
CC(=O)c1ccc(OCC(=O)N(C2CCCCC2)C2CCS(=O)(=O)C2)cc1 (stereo not given) | x | x | -4.0% | x | x
COC(=O)c1sccc1NC(=O)CSc1ccccc1NS(=O)(=O)c1ccccc1Cl | 8.9% | 7.08µM* | -25.0% | 23.9% | 20.3%
COC(=O)[C@@H](NS(=O)(=O)c1cc(Br)ccc1Br)C(C)C | x | x | 4.5% | x | x
O=[N+]([O-])c1ccc(NN=Cc2ccc(O)cc2O)nc1 | x | x | -1.9% | x | x
COc1ccc(C(=O)N/N=C/c2cccnc2)cc1 | 2.1% | x | 3.6% | -28.9% | -2.8%
COc1cc(NC(=O)COc2ccc([N+](=O)[O-])cc2)ccc1NC(=O)c1ccco1 | x | x | -5.7% | x | x
CCOC(=O)CSc1nnc(NC(=O)c2ccc3c(c2)OCO3)s1 | 10.9% | x | -5.8% | 11.2µM* | 15.8µM*
C[C@@H]1O[C@H](CCc2cccc(Cl)c2)CC2=C1C(=O)OC(C)(C)O2 | x | x | -14.7% | x | x
Cc1cc(C(=O)OCC(=O)c2ccc(Cl)c([N+](=O)[O-])c2)c2cccc(C)c2n1 | 3.5% | 12.6µM* | -2.7% | -15.2% | -4.4%
NC(=O)C1(N2CCCCC2)CCN(C(=O)c2cc(COc3c(F)cccc3F)on2)CC1 | x | x | -1.5% | x | x
Cc1ccc2c(SCC(=O)NCc3ccco3)nc(-c3ccc(F)cc3)nc2c1 | -1.0% | 12.1% | -10.1% | -41.0% | 2.8%
CCCOc1ccc(C(=O)NNC(=S)NC(=O)c2cc(-c3ccc(Cl)cc3)nc3ccccc23)cc1 | -7.1% | u | -17.3% | 0.112µM* | u
OC(c1cc(F)cc(Cl)c1)c1ncc(-c2ccc(Cl)cc2)[nH]1 (stereo not given) | x | x | -2.0% | x | x
Cc1cccc(C(=O)NC(=S)NCc2ccccc2)c1 | x | x | 1.0% | x | x
S=c1[nH]nc(-c2cc(-c3ccco3)[nH]n2)n1-c1ccccc1Cl | 28.2µM* | 7.08µM* | -23.2% | -32.0% | -6.1%
N#CC1=C(N)Oc2c(oc(CO)cc2=O)C1c1cccs1 (stereo not given) | 1.5% | -7.1% | -5.2% | -11.9% | 3.3%
